Assay results reported in PubChem BioAssay AID1159580 (chemical genetic matrix, 2015).
The whole screen tested about 5,500 compounds, of which about 2,000 (36%) were called active. Another 18% or so got no clear call; they are omitted. Rule as the data show it: active = normalized growth mostly below about 0.91 (no sharp cut-off); inconclusive = no clear call, values can overlap the other calls; inactive = mostly above about 0.92. Some of the results follow.

Assay: chemical genetic growth profiling, strain panel (AID 1159580);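 also: tested at 20 µM; growth read once vehicle control cultures reached saturation at 30 °C; 1 = growth at the plate median or of vehicle wells; lower values mean less growth of the strain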
Conditions: S. cerevisiae deletion strains, growth OD

Measured: normalized growth

O=[N+]([O-])O[C@@H]1CO[C@H]2[C@@H]1OC[C@@H]2O
inactive: locus YHR030C, strain SLT2, hits give low values 0.983 | locus YHR079C, strain IRE1, hits give low values 0.991 | locus YJL095W, strain BCK1, hits give low values 1 | locus YJR066W, strain TOR1, hits give low values 0.955 | locus YLR113W, strain HOG1, hits give low values 0.999 | locus YNL183C, strain NPR1, hits give low values 0.932 | locus YOR231W, strain MKK1, hits give low values 0.981 | locus YPL256C, strain CLN2, hits give low values 0.966
